Test results: PubChem BioAssay (NCI)
The panel holds about 83,000 compounds, 20% with a hit somewhere; the sample as a whole holds those more often.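 In brief: 96-well plates, 48 h treatment, single concentration, percent growth endpoint.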 The source made the active and inactive calls. Rule for the calls: active = growth percent below 10; inactive = the rest.

System: MALME-3M melanoma
Assay: NCI-60 one-dose screen, 48 h (100 = growth as untreated, 0 = no growth, -100 = all killed)
Conditions: 10 µM unless noted

Structure (SMILES) | growth
CC(C)n1nc(C#Cc2cccc(O)c2)c2c(N)ncnc21 | -74.9% (active)
COc1cc2c(=O)n(CCCn3ccnc3)c3c4cc5c(cc4ccc3c2cc1OC)OCO5 | 39.9% (inactive)
O=C(/C=C/C12c3ccccc3C(c3ccccc31)C1C(=O)N(c3ccccc3)C(=O)C12)c1ccccc1 (stereo unspecified) | -38.1% (active)
O=C(CC12CC3CC(CC(C3)C1)C2)NCCOCCOCCOCCNC(=O)c1cc2c(o1)C(=O)c1ccccc1C2=O | -96.3% (active)
O=C1Nc2ccccc2/C1=N/N=C/c1ccc(OC2OC(CO)C(O)C(O)C2O)cc1 (stereo unspecified) | 101% (inactive)
CC(=[N-])N1CCC[C@@H](Nc2c3ccccc3nc3ccccc23)C1.[Cl][Pt].[NH-]CCC[NH-] | 20.7% (inactive)
O=C1Nc2ccccc2/C1=N/N=C/c1c[nH]c2ccccc12 | 71.8% (inactive)
CNC1(C#N)CCN(Cc2ccccc2)CC1 | 226% (inactive)
COc1cc2c(cc1OC)-c1ccc3cc4c(cc3c1N(CCCn1ccnc1)C2)OCO4 | 47.8% (inactive)
NC(=O)c1c(NC(=O)c2ccccn2)sc2c1CCC(=O)C2 | 49.4% (inactive)
NC(N)=N/N=C/c1ccc(Br)cc1 | 45% (inactive)
CCNCCNc1cc(C2CCCC2)c(C#N)c2nc3ccccc3n12 | -46.6% (active)
CS(=O)(=O)c1ccc(-c2[nH]c3ccc(F)cc3c2/C=N/O)cc1 | 105% (inactive)
N=C(N)c1ccc(-c2ccc(-c3ccc(Cl)cc3Cl)o2)cc1 | 17.4% (inactive)
CC(=O)C(C(C)=O)c1nc2sc3cc(Cl)ccc3n2c(=N)c1C#N | 95.2% (inactive)
Cc1ccc(/C=C(\C#N)n2nnc3cc(Cl)c(Cl)cc32)cc1 | 44% (inactive)
O=S(=O)(NCCNc1cc(-c2c(-c3cccc(O)c3)nc3sccn23)ccn1)c1ccc(Br)cc1 | 78.8% (inactive)
COc1ccc(/C(C)=N/NS(=O)(=O)c2ccc(C)cc2)cc1OC | 121% (inactive)
C=C(Cl)COC(=O)C(C)(C)O | 98.7% (inactive)
CCc1c(C(=O)N[C@@H]2c3cc(Cl)ccc3CC[C@@H]2O)[nH]c(C)c1C(C)=O | 110% (inactive)
COc1cc2nc(Nc3ccc(F)cc3)nc(N)c2cc1OC | 105% (inactive)
c1ccc2c(c1)nc(-n1ccnc1)c1nc3ccccc3n12 | 92.9% (inactive)
COC(=O)/C(=C\c1ccc(OC)cc1)C(=O)N1c2ccccc2Sc2ccccc21 | 32.9% (inactive)
CN1CCN(c2ccc(Nc3ncc(Cl)c(NC[C@@H]4CCCO4)n3)cc2)CC1 | 27.4% (inactive)
O=C(NC1CCOCC1)c1ccc2c(c1)CN(c1ncc(Cc3cccc(-n4cccn4)c3)s1)CC2 | 64.1% (inactive)
[2H]c1nc(Nc2ncc(F)c(-c3cc(F)c4nc(C)n(C(C)C)c4c3)n2)c([2H])c([2H])c1CN1CCN(C([2H])([2H])C([2H])([2H])[2H])CC1 | 79.5% (inactive)
COc1ccc(C2CC(c3cnccn3)=NN2)cc1OC (stereo unspecified) | 95.4% (inactive)

System: MDA-MB-231 breast
Assay: as above
Conditions: 10 µM unless noted

Structure (SMILES) | growth
CC(c1ccc(-n2cccn2)cc1)c1cnc(N2CCc3ccc(C(N)=O)cc3C2)s1 (stereo unspecified) | 72.5% (inactive)
COc1cc2c(cc1OC)-c1ccc3cc4c(cc3c1N(CCCN1CCCCC1)C2)OCO4 | 34.4% (inactive)
C[C@@H](C[C@H](CCOCc1cccnc1)c1ccccc1)c1cc2ccccc2o1 | 98.1% (inactive)
N#Cc1c(N)n2c(nc1=Nc1ccc([N+](=O)[O-])cc1)sc1cc(Cl)ccc12 | 74.5% (inactive)
C=C1C(=O)O[C@H]2[C@H]1CC/C(C(=O)NCCCCCCCCNC(=O)/C1=C/CC[C@@]3(C)O[C@H]3[C@H]3OC(=O)C(=C)[C@@H]3CC1)=C\CC[C@@]1(C)O[C@@H]21 | 74.3% (inactive)
O=C(NCCOCCOCCOCCNC(=O)c1cc2c(o1)C(=O)c1ccccc1C2=O)NC12CC3CC(CC(C3)C1)C2 | 18.5% (inactive)
CCOc1ccc2nc(-c3cccc(OCC(=O)NC(C)C)c3)nc(Nc3ccc(-c4cn[nH]c4)cc3)c2c1 | 2.7% (active)
CSc1ncc(C)c(Nc2ccc(Cl)cc2)n1 | 110% (inactive)
O=C1CCC(N2C(=O)c3cccc(NCCCC4CCN(CCNC(=O)c5cc6c(o5)C(=O)c5ccccc5C6=O)CC4)c3C2=O)C(=O)N1 (stereo unspecified) | -25.2% (active)
CCOC(=O)C1C(=O)C=C(c2cnccn2)CC1c1ccc(OC)c(OC)c1 (stereo unspecified) | 110% (inactive)
OC(CBr)c1ccnc2ccccc12 (stereo unspecified) | 103% (inactive)
O=C1N(c2ccccc2)C(=S)N[C@]12[C@H](c1ccccc1)C1CCCN1[C@]21C(=O)NC2C=CC(Cl)=C[C@H]21 (stereo partly specified) | 88.4% (inactive)
CC(C)n1nc(C#Cc2cccc(O)c2)c2c(N)ncnc21 | -67.7% (active)
COc1cc2c(=O)n(CCCn3ccnc3)c3c4cc5c(cc4ccc3c2cc1OC)OCO5 | 7.7% (active)
O=C(/C=C/C12c3ccccc3C(c3ccccc31)C1C(=O)N(c3ccccc3)C(=O)C12)c1ccccc1 (stereo unspecified) | -3.22% (active)
O=C(CC12CC3CC(CC(C3)C1)C2)NCCOCCOCCOCCNC(=O)c1cc2c(o1)C(=O)c1ccccc1C2=O | -0.382% (active)
O=C1Nc2ccccc2/C1=N/N=C/c1ccc(OC2OC(CO)C(O)C(O)C2O)cc1 (stereo unspecified) | 105% (inactive)
CC(=[N-])N1CCC[C@@H](Nc2c3ccccc3nc3ccccc23)C1.[Cl][Pt].[NH-]CCC[NH-] | 46.9% (inactive)
O=C1Nc2ccccc2/C1=N/N=C/c1c[nH]c2ccccc12 | 60% (inactive)
CNC1(C#N)CCN(Cc2ccccc2)CC1 | 112% (inactive)

Structure (SMILES) | growth
COc1cc2c(cc1OC)-c1ccc3cc4c(cc3c1N(CCCn1ccnc1)C2)OCO4 | 56.7% (inactive)
NC(=O)c1c(NC(=O)c2ccccn2)sc2c1CCC(=O)C2 | 7.89% (active)
NC(N)=N/N=C/c1ccc(Br)cc1 | 38.1% (inactive)
CCNCCNc1cc(C2CCCC2)c(C#N)c2nc3ccccc3n12 | -45% (active)
CS(=O)(=O)c1ccc(-c2[nH]c3ccc(F)cc3c2/C=N/O)cc1 | 89.2% (inactive)
N=C(N)c1ccc(-c2ccc(-c3ccc(Cl)cc3Cl)o2)cc1 | -69.7% (active)
CC(=O)C(C(C)=O)c1nc2sc3cc(Cl)ccc3n2c(=N)c1C#N | 51.9% (inactive)
Cc1ccc(/C=C(\C#N)n2nnc3cc(Cl)c(Cl)cc32)cc1 | -14.9% (active)
O=S(=O)(NCCNc1cc(-c2c(-c3cccc(O)c3)nc3sccn23)ccn1)c1ccc(Br)cc1 | 72.8% (inactive)
COc1ccc(/C(C)=N/NS(=O)(=O)c2ccc(C)cc2)cc1OC | 113% (inactive)
C=C(Cl)COC(=O)C(C)(C)O | 121% (inactive)
CCc1c(C(=O)N[C@@H]2c3cc(Cl)ccc3CC[C@@H]2O)[nH]c(C)c1C(C)=O | 84.2% (inactive)
COc1cc2nc(Nc3ccc(F)cc3)nc(N)c2cc1OC | 81.7% (inactive)
c1ccc2c(c1)nc(-n1ccnc1)c1nc3ccccc3n12 | 72.3% (inactive)
COC(=O)/C(=C\c1ccc(OC)cc1)C(=O)N1c2ccccc2Sc2ccccc21 | 54.2% (inactive)
CN1CCN(c2ccc(Nc3ncc(Cl)c(NC[C@@H]4CCCO4)n3)cc2)CC1 | 17.8% (inactive)
O=C(NC1CCOCC1)c1ccc2c(c1)CN(c1ncc(Cc3cccc(-n4cccn4)c3)s1)CC2 | 37.1% (inactive)
[2H]c1nc(Nc2ncc(F)c(-c3cc(F)c4nc(C)n(C(C)C)c4c3)n2)c([2H])c([2H])c1CN1CCN(C([2H])([2H])C([2H])([2H])[2H])CC1 | 65.2% (inactive)
COc1ccc(C2CC(c3cnccn3)=NN2)cc1OC (stereo unspecified) | 106% (inactive)
